A short description of experiment [1]: S16 Schwann cell PMP22 intronic element beta-lactamase assay (AID 624044; calls by dose curve; note: nearly all actives have a fitted effect of over 15% in size). The procedure, abridged: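 Rat S16 Schwann cells with beta-Lac driven by a PMP22 intronic element, compound-treated 24 h at 37 °C. LiveBLAzer FRET B/G read: 460 nm normalized to potassium clavulanate vs DMSO; 535 nm FRET as viability; concentration-effect curves classified.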
Experiment [2] deals with ATS95. Put plainly: qHTS profiling for inhibitors of Plasmodium falciparum proliferation (AID 504749). Note: nearly all actives have a fitted effect of over 60% in size. Note: potency is the fitted concentration of half-maximal effect. The settings on record: P. falciparum in erythrocytes, SYBR Green DNA, 72 h; series mostly up to 12.8 µM. A digest of the protocol: (§1)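 P. falciparum-infected erythrocytes (0.3% parasitemia, 2.5% hematocrit final) were exposed to compounds for 72 h at 37 C in 5% CO2, then lysed with SYBR Green buffer overnight at room temperature; parasite DNA fluorescence was normalized to artemisinin and DMSO controls.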

Experiment [3] has as its system CP194. The experiment is described as above. The settings on record: P. falciparum in erythrocytes, SYBR Green DNA, 72 h; series mostly up to 12.8 µM. A digest of the protocol:
as §1

The subject of experiment [4] is CP211. The description is as above. The settings on record: P. falciparum in erythrocytes, SYBR Green DNA, 72 h; series mostly up to 12.8 µM. A digest of the protocol: as §1
Experiment [5] relates to CP237. Described as above. The settings on record: P. falciparum in erythrocytes, SYBR Green DNA, 72 h; series mostly up to 12.8 µM. The procedure, abridged: as §1
The test system of experiment [6] is CP247. The experiment is described as above. The settings on record: P. falciparum in erythrocytes, SYBR Green DNA, 72 h; series mostly up to 12.8 µM. The procedure, abridged:
as §1

Experiment [7] has as its system CP252. The experiment is described as above. The settings on record: P. falciparum in erythrocytes, SYBR Green DNA, 72 h; series mostly up to 12.8 µM. The procedure, abridged:
as §1

Experiment [8] deals with CP256. The experiment is described as above. The settings on record: P. falciparum in erythrocytes, SYBR Green DNA, 72 h; series mostly up to 12.8 µM. A digest of the protocol: as §1
Experiment [9] concerns CP266. The experiment is described as above. The settings on record: P. falciparum in erythrocytes, SYBR Green DNA, 72 h; series mostly up to 12.8 µM. A digest of the protocol: as §1
Experiment [10] has as its system CP269. The description is as above. The settings on record: P. falciparum in erythrocytes, SYBR Green DNA, 72 h; series mostly up to 12.8 µM. A digest of the protocol:
as §1

Experiment [11] relates to CP286. The description is as above. The settings on record: P. falciparum in erythrocytes, SYBR Green DNA, 72 h; series mostly up to 12.8 µM. A digest of the protocol: as §1
The subject of experiment [12] is CP297. The description is as above. The settings on record: P. falciparum in erythrocytes, SYBR Green DNA, 72 h; series mostly up to 12.8 µM. A digest of the protocol: as §1
Experiment [13] concerns CP325. Described as above. The settings on record: P. falciparum in erythrocytes, SYBR Green DNA, 72 h; series mostly up to 12.8 µM. A digest of the protocol:
as §1

Experiment [14] concerns DIV14. Described as above. The settings on record: P. falciparum in erythrocytes, SYBR Green DNA, 72 h; series mostly up to 12.8 µM. A digest of the protocol: as §1
Experiment [15] deals with Dd2. The experiment is described as above. The settings on record: P. falciparum in erythrocytes, SYBR Green DNA, 72 h; series mostly up to 12.8 µM. The procedure, abridged: as §1
Experiment [16] concerns HB3. The description is as above. The settings on record: P. falciparum in erythrocytes, SYBR Green DNA, 72 h; series mostly up to 12.8 µM. The procedure, abridged:
as §1

Experiment [17] deals with P93_24. The experiment is described as above. The settings on record: P. falciparum in erythrocytes, SYBR Green DNA, 72 h; series mostly up to 12.8 µM. The procedure, abridged: as §1
Experiment [18] concerns P94_40. Described as above. The settings on record: P. falciparum in erythrocytes, SYBR Green DNA, 72 h; series mostly up to 12.8 µM. A digest of the protocol: as §1
The test system of experiment [19] is TAB113. The description is as above. The settings on record: P. falciparum in erythrocytes, SYBR Green DNA, 72 h; series mostly up to 12.8 µM. The procedure, abridged: as §1

Inconclusive results are not listed. Calls of active or inactive are those of the source. Unless noted, calls come from the whole dose curve; as a rule, active = well fitted inhibition curve with a large enough effect; inconclusive = small, poorly fitted or top-dose-only effect; inactive = flat fitted curve, though single readings scatter. Peptide text beside a SMILES is read from it.

Turning to `OCC1O[C@H](OC2C(CO)O[C@@](O)(CO)C2O)C(O)C(O)C1O` (some centres undefined), the Potency entry in experiment [1], in experiment [2], in experiment [3], in experiment [4], in experiment [5] and in experiment [6] was “inactive” in each case. In addition, the Potency result in experiment [7], in experiment [8], in experiment [9], in experiment [10], in [11] and in [12] was “inactive” throughout. The Potency entry in [13], in experiment [14], in [15], in [16], in experiment [17] and in experiment [18] was “inactive” in each case. In [19], the Potency entry is “inactive”.
`CCCCCCCCCc1ccc(OCCOCCOCCOCCOCCOCCOCCOCCOCCO)cc1`: the Potency result in experiment [2], in [7], in experiment [9], in experiment [11], in [13] and in [18] was “inactive” throughout. Besides, the Potency entry in [19] is “inactive”.
For the molecule `NC(CCC(=O)N[C@@H](CS)C(=O)NCC(=O)O)C(=O)O` (some centres undefined), the Potency entry in [1] and in experiment [9] was “inactive” in each case. Besides, the Potency in experiment [5] was 3.55 µM (active); in experiment [8] it was 8.91 µM (active); in [10], 15.1 µM (active); in [12], 15.1 µM (active); in experiment [14], 3.01 µM (active); in experiment [15], 5.01 µM (active). The Potency was 3.16 µM (active) in [16], 3.16 µM (active) in experiment [17], 3.55 µM (active) in experiment [18] and 7.94 µM (active) in experiment [19].
Regarding `CCC(C)C(=O)OC1CCC=C2C=CC(C)C(CCC3CC(O)CC(=O)O3)[C@@H]21` (some centres undefined), the Potency entry in experiment [2], in experiment [3], in experiment [4], in [5], in [6] and in [7] was “inactive” throughout. In addition, the Potency result in experiment [8], in experiment [9], in [10], in [11], in experiment [12] and in experiment [13] was “inactive” each time. Also, the Potency result in experiment [14], in experiment [16], in experiment [17] and in experiment [18] was “inactive” each time.
`COc1ccc2cc(C(C)CO)ccc2c1` (centres undefined): the Potency entry in experiment [1], in [2], in experiment [3], in [4], in [5] and in experiment [6] was “inactive” throughout. Further, the Potency entry in experiment [7], in [8], in experiment [9], in [10], in experiment [11] and in experiment [12] was “inactive” each time. Moreover, the Potency result in experiment [13], in experiment [14], in [15], in experiment [16], in experiment [17] and in experiment [18] was “inactive” throughout.
Turning to `CNC1CC(N)[C@H](O)[C@@H](O[C@@H]2OC(CO)C3OC4(OC(C(N)CO)C(O)C(O)C4O)O[C@@H]3[C@H]2O)C1O` (some centres undefined), the Potency result in experiment [1], in [2], in [3], in [4], in [5] and in experiment [6] was “inactive” in each case. The Potency result in [7], in experiment [8], in experiment [9], in [10], in experiment [11] and in experiment [12] was “inactive” each time. Moreover, the Potency entry in [13], in experiment [14], in experiment [15], in [16], in experiment [17] and in experiment [18] was “inactive” in each case. In experiment [19], the Potency result is “inactive”.
Turning to `CC(C)Oc1ccc2c(=O)cc(-c3ccccc3)oc2c1`, the Potency result in [1], in experiment [2], in [3], in experiment [4], in experiment [5] and in experiment [6] was “inactive” throughout. Besides, the Potency entry in experiment [7], in [8], in experiment [9], in experiment [10], in experiment [11] and in [13] was “inactive” throughout. Further, the Potency entry in [14], in experiment [15], in [16], in experiment [18] and in [19] was “inactive” throughout.
Regarding `N[C@@H]1C(O)OC(CO)C(O)C1O` (some centres undefined), the Potency entry in [1], in experiment [2], in experiment [3], in experiment [4], in [5] and in experiment [6] was “inactive” throughout. The Potency result in [7], in experiment [8], in experiment [9], in experiment [11], in [12] and in experiment [13] was “inactive” throughout. Further, the Potency result in experiment [15], in experiment [16], in [17] and in experiment [19] was “inactive” each time.
On to `CCCC(=O)O[C@]1(C(=O)CO)CCC2[C@@H]3CCC4=CC(=O)CC[C@]4(C)C3C(O)C[C@]21C` (some centres undefined), for which the Potency entry in [1], in experiment [2], in [3], in experiment [4], in experiment [5] and in experiment [6] was “inactive” each time. Moreover, the Potency entry in experiment [7], in experiment [8], in experiment [9], in experiment [10], in [11] and in experiment [12] was “inactive” in each case. Moreover, the Potency result in experiment [13], in [14], in experiment [15], in experiment [16], in experiment [17] and in [18] was “inactive” each time. In experiment [19], the Potency result was “inactive”.
In the case of `CN(C)CCc1c[nH]c2ccc(CC3COC(=O)N3)cc12` (centres undefined), the Potency result in experiment [1], in experiment [2], in [3], in experiment [4], in experiment [5] and in [6] was “inactive” each time. Also, the Potency result in experiment [7], in experiment [8], in [10], in experiment [11], in experiment [12] and in [13] was “inactive” each time. Moreover, the Potency result in experiment [14], in experiment [15], in experiment [16], in [17], in [18] and in experiment [19] was “inactive” throughout.
On to `COC(=O)C(Cc1ccccc1)NC(=O)C(N)CC(=O)O` (stereo not drawn) (H-Asp-Phe-OMe; configuration not given here), for which the Potency entry in experiment [1], in [2], in [3], in [4], in [5] and in [6] was “inactive” in each case. For the same molecule, the Potency entry in [7], in [8], in [9], in experiment [10], in experiment [11] and in experiment [12] was “inactive” each time. In addition, the Potency entry in experiment [13], in [14], in experiment [15], in experiment [16], in experiment [17] and in experiment [18] was “inactive” throughout. For the same molecule, the Potency entry in experiment [19] was “inactive”.
In the case of `CC1(C)OC2CO[C@]3(COS(N)(=O)=O)OC(C)(C)OC3C2O1` (some centres undefined), the Potency result in experiment [1], in [2], in [3], in experiment [4], in [5] and in experiment [6] was “inactive” throughout. Besides, the Potency result in experiment [7], in experiment [8], in [9], in experiment [10], in experiment [11] and in [12] was “inactive” throughout. The Potency entry in experiment [13], in experiment [14], in experiment [15], in experiment [16], in experiment [17] and in [18] was “inactive” throughout. Also, in experiment [19], the Potency entry is “inactive”.

The values above are taken from PubChem BioAssay (NCATS).
